Results filed as inconclusive are left out. The source made the active and inactive calls. Calls come from the whole dose curve; as a rule, active = well fitted curve in the direction sought with a large enough effect; inconclusive = small, poorly fitted or top-dose-only effect, or another doubt; inactive = no such curve, though single readings can be large; an effect the other way counts as inactive or inconclusive.

A short description of assay [1]: qHTS of pediatric cancer cell lines to identify multiple opportunities for drug repurposing: Primary screen for SK-N-SH cells (AID 1347098). Note: nearly all actives have a fitted effect of over 65% in size. Note: potency is the fitted concentration of half-maximal effect. The gist of the method:
(§1)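 Cells (500-1,000/well) rested 5 h, then received compounds for 48 h; metabolically active cells were measured by CellTiter-Glo luminescence. Final concentrations spanned up to 46 µM (MIPE, 11-point) or 0.59 nM-46 µM (NPC, 8-point) in primary screens, 11-point in follow-ups.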

Assay [2] is described as follows: qHTS of pediatric cancer cell lines to identify multiple opportunities for drug repurposing: Primary screen for NB1643 cells (AID 1347099). Note: nearly all actives have a fitted effect of over 50% in size. Note: potency is the fitted concentration of half-maximal effect. The gist of the method: (§2)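 ATP-based luminescence (CellTiter-Glo) quantifies viability after a 48-hour exposure. Compounds are dosed across 8 or 11 final concentrations; DMSO and 2.3 µM bortezomib serve as controls.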
Assay [3] in a line: qHTS of pediatric cancer cell lines to identify multiple opportunities for drug repurposing: Primary screen for LAN-5 cells (AID 1347100). Note: potency is the fitted concentration of half-maximal effect. The gist of the method: (§3)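 Cells (500-1,000/well) in growth media were settled 5 h at 37 degrees C, then given compounds for 48 h. Viability was read as CellTiter-Glo luminescence. Primary runs used MIPE at 11 points (0.78 nM-46 µM) and NPC at 8 points (0.59 nM-46 µM); follow-ups used 11 points.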

The nature of assay [4]: qHTS of pediatric cancer cell lines to identify multiple opportunities for drug repurposing: Primary screen for BT-12 cells (AID 1347101). Note: nearly all actives have a fitted effect of over 25% in size. Note: potency is the fitted concentration of half-maximal effect. The gist of the method: as §1
A short description of assay [5]: qHTS of pediatric cancer cell lines to identify multiple opportunities for drug repurposing: Primary screen for RD cells (AID 1347104). Note: nearly all actives have a fitted effect of over 55% in size. Note: potency is the fitted concentration of half-maximal effect. The gist of the method: as §2
The nature of assay [6]: qHTS of pediatric cancer cell lines to identify multiple opportunities for drug repurposing: Primary screen for MG 63 (6-TG R) cells (AID 1347105). Note: nearly all actives have a fitted effect of over 50% in size. The gist of the method:
as §2

Assay [7] is described as follows: qHTS of pediatric cancer cell lines to identify multiple opportunities for drug repurposing: Primary screen for Rh18 cells (AID 1347102). Note: nearly all actives have a fitted effect of over 65% in size. Note: potency is the fitted concentration of half-maximal effect. The gist of the method:
as §3

Assay [8] can be described thus: qHTS of pediatric cancer cell lines to identify multiple opportunities for drug repurposing: Primary screen for OHS-50 cells (AID 1347103). Note: nearly all actives have a fitted effect of over 40% in size. Note: potency is the fitted concentration of half-maximal effect. A digest of the protocol: as §1
The nature of assay [9]: qHTS of pediatric cancer cell lines to identify multiple opportunities for drug repurposing: Primary screen for control Hh wild type fibroblast cells (AID 1347106).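 Note: series mostly up to about 46 µM; a drop in luminescence marks cytotoxicity and a rise apparent proliferation; nearly all actives have a fitted effect of over 55% in size.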 A digest of the protocol: as §3

For the compound `Cc1nc(C(=O)NCC(=O)O)c(O)c2ccc(Oc3ccccc3)cc12`, the Potency entry in assay [1], in assay [2], in [3], in [4], in assay [5] and in [6] was “inactive” in each case.

As to `CCNC(=O)Nc1ccc(Oc2ncnc(N)c2C=NOC)cc1Cl`, the Potency entry in assay [1], in assay [2], in assay [4], in assay [7], in [8] and in assay [5] was “inactive” each time. For the same compound, the Potency entry in assay [6] and in assay [9] was “inactive” throughout.

Consider `OC(c1cc(C(F)(F)F)nc2c(C(F)(F)F)cccc12)C1CCCCN1` (centres undefined), for which the figures for the Potency in [1] and in [3] were 34.1 µM (active) and 33.2 µM (active), respectively. In addition, the Potency result in [2] and in assay [6] was “inactive” each time.

For `O=C(NC[C@H](O)CO)c1ccncc1Nc1ccc(I)cc1F`, the results for the Potency in assay [1] and in assay [7] were 21.5 µM (active) and 10.5 µM (active), respectively. The Potency entry in [2], in assay [8], in assay [6] and in [9] was “inactive” in each case.

In the case of `C=C1[C@H](n2cnc3c(=O)[nH]c(N)nc32)C[C@H](O)[C@H]1CO`, the Potency entry in assay [1], in assay [2], in [7] and in [9] was “inactive” in each case.

For `CCC(=O)NCC[C@@H]1CCc2ccc3c(c21)CCO3`, the Potency result in assay [1], in [2], in assay [3], in assay [7], in assay [6] and in assay [9] was “inactive” in each case.

Consider `CCCCC(C)(C)[C@H](O)C=C[C@H]1[C@H](O)CC(=O)[C@H]1CC=CCCCC(=O)O`, for which the Potency entry in assay [1], in [2], in [7], in [8], in assay [6] and in assay [9] was “inactive” each time.

On to `O=C(CO)N1CCC(c2[nH]nc(-c3ccc(Cl)cc3)c2-c2ccncn2)CC1`, for which the Potency result in assay [1], in assay [2], in assay [3], in assay [4], in assay [8] and in assay [5] was “inactive” throughout. In addition, the Potency result in [6] and in assay [9] was “inactive” in each case.

Regarding `CNC(=O)c1ccc2c(C(=Nc3cccc(CN(C)C)c3)c3ccccc3)c(O)[nH]c2c1`, the figures for the Potency in assay [1] and in assay [2] were 21.5 µM (active) and 16.6 µM (active), respectively. Also, the Potency entry in [4], in assay [7], in [6] and in assay [9] was “inactive” throughout.

With `CN1CCN(c2ncc(-c3cc(Cl)cc(Cl)c3Cl)c(N)n2)CC1`, the Potency in assay [1] is 21.5 µM (active); in assay [2], 16.6 µM (active); in [4] it was 4.32 µM (active); in assay [8] it was 3.85 µM (active). The Potency entry in assay [7], in assay [6] and in assay [9] was “inactive” in each case.

As to `Cc1ccc(NC(=O)c2cccc(N(C)C)c2)cc1NC(=O)c1ccc(O)cc1`, the Potency in assay [1] was 15.2 µM (active); in assay [2] it was 0.332 µM (active); in assay [3], 2.96 µM (active). For the same compound, the Potency result in assay [7], in [8] and in assay [9] was “inactive” throughout.

For `CN1CCC[C@H]1CCO[C@](C)(c1ccccc1)c1ccc(Cl)cc1`, the Potency was 30.4 µM (active) in assay [1] and 20.9 µM (active) in [2]. The Potency result in assay [3], in [4], in assay [7], in [6] and in assay [9] was “inactive” in each case.

As for `Cn1c(=O)c(Oc2ccc(F)cc2F)cc2cnc(NC3CCOCC3)nc21`, the Potency entry in [2], in assay [3], in assay [4], in assay [5] and in [9] was “inactive” throughout.

For `NC(=O)c1noc([C@H](CCCC2CCCCC2)CC(=O)NO)n1`, the Potency was 18.7 µM (active) in assay [2], 14.8 µM (active) in assay [3], 13.2 µM (active) in assay [7] and 7.69 µM (active) in assay [8].

Turning to `O=C1CCCC(=O)C1C(=O)c1ccc(C(F)(F)F)cc1[N+](=O)[O-]`, the Potency result in assay [2], in assay [3], in assay [4], in assay [8], in assay [6] and in [9] was “inactive” throughout.

On to `CCNC(=O)[C@H]1O[C@@H](n2cnc3c(N)nc(NCCc4ccc(CCC(=O)O)cc4)nc32)[C@H](O)[C@H]1O`, for which the Potency result in assay [2], in assay [3], in [4], in [7], in assay [5] and in assay [6] was “inactive” each time. Also, the Potency result in assay [9] is “inactive”.

`OC[C@H]1O[C@@H](OCCc2ccc(O)cc2)[C@H](O)[C@@H](O)[C@H]1O`: the Potency entry in assay [2], in [3], in assay [4], in [7], in assay [8] and in assay [6] was “inactive” throughout.

For the compound `O=C1NC(=O)C(=Cc2ccc(-c3ccc(F)cc3O)o2)S1`, the Potency result in assay [2], in [3] and in assay [7] was “inactive” each time. The Potency in assay [8] is 1.72 µM (active).

Turning to `CNc1nc(Nc2ccc(C(=O)N3CCOCC3)cc2OC)ncc1Cl`, the Potency in assay [2] was 4.69 µM (active). Further, the Potency entry in [4], in [7] and in assay [9] was “inactive” in each case.

For the compound `COc1cc(Nc2nc3ccccc3nc2NS(=O)(=O)c2ccc(NC(=O)c3ccc(C)c(OC)c3)cc2)cc(OC)c1`, the Potency entry in assay [2], in [3] and in [7] was “inactive” each time.

In the case of `CCC[C@H](N[C@@H](C)C(=O)N1[C@@H]2CCCC[C@H]2C[C@H]1C(=O)O)C(=O)OCC`, the Potency result in assay [2], in [3], in assay [6] and in assay [9] was “inactive” throughout.

Consider `Fc1ccc(CNc2ncnc3ccc(F)cc23)cc1`, for which the Potency entry in assay [2], in [3], in [7], in [6] and in assay [9] was “inactive” throughout. Moreover, the Potency in [4] was 4.32 µM (active); in assay [8] it was 6.85 µM (active).

On to `Cc1cc(-c2ncc(CC(=O)Nc3ccc(-c4cnccn4)cn3)cc2C)ccn1`, for which the Potency in assay [2] was 16.6 µM (active); in assay [4], 6.85 µM (active). Further, the Potency entry in assay [7] and in assay [6] was “inactive” each time.

For the compound `CC(O)=C(C#N)C(=O)Nc1ccc(C(F)(F)F)cc1`, the Potency in assay [2] was 23.5 µM (active). Further, the Potency entry in assay [3] and in assay [9] was “inactive” throughout.

For `C=C1c2cccc(O)c2C(O)=C2C(=O)[C@@]3(O)C(O)=C(C(N)=O)C(=O)[C@@H](N(C)C)[C@@H]3[C@@H](O)[C@H]12`, the Potency in [2] was 23.5 µM (active); in [3], 13.2 µM (active). Further, the Potency entry in [8], in assay [5], in [6] and in assay [9] was “inactive” each time.

Consider `COC(=O)[C@H](c1ccccc1Cl)N1CCc2sccc2C1`, for which, in [2], the Potency is 20.9 µM (active). The Potency entry in assay [3], in assay [7], in assay [6] and in assay [9] was “inactive” throughout.

In the case of `c1ccc(CNc2nc(N3CCOc4ccccc43)nc3c2CCCC3)cc1`, the Potency in assay [2] was 23.5 µM (active). Also, the Potency result in assay [7], in assay [5], in assay [6] and in assay [9] was “inactive” in each case.

In the case of `CC1(C)C(N(O)C(=O)Nc2ccc(Cl)cc2)N(c2ccc(Cl)cc2)C(=O)N1CC(=O)NN=CC=Cc1ccc([N+](=O)[O-])o1` (centres undefined), the results for the Potency in assay [2], in [7] and in assay [5] were 20.9 µM (active), 20.9 µM (active) and 29.6 µM (active), respectively.

Consider `CS(=O)(=O)c1ccc(C2=C(c3ccccc3)C(=O)OC2)cc1`, for which the Potency result in assay [2], in assay [3], in assay [4], in assay [8], in [5] and in assay [6] was “inactive” in each case.

On to `COc1ccc(C=CC(=O)Nc2ccccc2C(=O)O)cc1OC`, for which the Potency in assay [2] was 5.9 µM (active). For the same compound, the Potency result in [3], in assay [4], in assay [6] and in [9] was “inactive” throughout.

`Cc1ccc(NC(=O)c2ccc(CN3CCN(C)CC3)cc2)cc1Nc1nc(-c2cccnc2)cs1`: the Potency result in assay [2], in [6] and in [9] was “inactive” in each case. Moreover, the Potency in assay [3] was 18.7 µM (active); in assay [4] it was 21.7 µM (active); in assay [8] it was 21.7 µM (active); in assay [5], 18.7 µM (active).

Regarding `CC1CCN(c2cc(N3CCN(C)CC3)ccc2NC(=O)c2cc(C#N)c[nH]2)CC1`, the Potency entry in assay [2], in assay [3], in [4], in assay [7], in assay [6] and in assay [9] was “inactive” in each case.

The values above are taken from PubChem BioAssay (NCATS).
